Laboratory results: PubChem BioAssay (NCI)
The panel holds about 83,000 compounds, 20% with a hit somewhere; the sample as a whole holds those more often.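 How to read the values: 0–100, growth inhibition (40 = 60% inhibited); 0, no net growth; -100 to 0, cell death (-40 = 40% of starting cells died; -100 = all dead).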 Values without a mark were called inactive. Activity calls are given as the source filed them. How the source made its calls: active means growth percent below 10; inactive means the rest.

Tests used:
Assay in all cases: NCI-60 one-dose screen, 48 h (100 = growth as untreated, 0 = no growth, -100 = all killed)
Details in all cases: 10 µM unless noted
SN12C renal = test system: SN12C renal
UO-31 renal = test system: UO-31 renal
TK-10 renal = test system: TK-10 renal
ACHN renal = test system: ACHN renal
CAKI-1 renal = test system: CAKI-1 renal
A498 renal = test system: A498 renal
CCRF-CEM leukemia = test system: CCRF-CEM leukemia
MOLT-4 leukemia = test system: MOLT-4 leukemia

Row | SMILES | growth (SN12C renal) [%] | growth (UO-31 renal) | growth (TK-10 renal) [%] | growth (ACHN renal) [%] | growth (CAKI-1 renal) | growth (A498 renal) | growth (CCRF-CEM leukemia) | growth (MOLT-4 leukemia)
1 | O=Cc1ccc2nc(C(Cl)(Cl)Cl)ccc2c1 | 104 | 81.8% | 101 | 101 | 99.7% | 93.6% | 91.9% | 98.4%
2 | O=C(Nc1ccc2[nH]c3ccccc3c2c1)c1ccccc1Cl | 61.3 | 65.7% | 49.7 | 70 | 27.2% | 44.7% | 40.1% | 33.4%
3 | CCOC(=O)c1c(NC(=O)c2ccccc2)sc2c(O)c(CN(CC)CC)ccc12 | 24.3 | 37.5% | 19.8 | 29.5 | 1.51% (active) | -22.7% (active) | 5.79% (active) | 14%
4 | COc1ccc(C2=NN(C=O)C(c3ccc(OS(=O)(=O)c4ccc(C)cc4)c(OC)c3)C2)cc1 (stereo not given) | 76.9 | 53.9% | 73.2 | 69.1 | 52.7% | 39.6% | 37.9% | 40.7%
5 | CC(=O)c1c(C)nc(-c2cc(C)cc(Cl)c2)nc1-c1cccc(Oc2ccccc2)c1 | 80.1 | 85.2% | 93.6 | 99.6 | 68.2% | 41.3% | 32.5% | 27.9%
6 | COc1ccc(-c2nc(-c3ccccc3OCc3ccccc3OC)nc(C)c2C(C)=O)cc1 | 85.1 | 64.3% | 103 | 87 | 73.3% | 79.1% | 73.1% | 62.4%
7 | Cc1cc(C)c2c(n1)sc1c(Nc3ccc(O)cc3)ncnc12 | 21.5 | -10.3% (active) | 59.1 | 16 | 15.8% | 18.6% | 16.6% | 14.3%
8 | COC(=O)C(C)NC1=C(Cl)C(=O)C(NC(C)C(=O)OC)=C(Cl)C1=O (stereo not given) | 99.5 | 89.8% | 121 | 106 | 103% | 89.3% | 96% | 93.5%
9 | Cc1nc2ccc(Nc3nc(Cl)nc(N4CCOCC4)n3)cc2n1Cc1ccccc1 | 78.2 | 73.8% | 44.7 | 79.4 | 104% | 91.7% | 45.7% | 25.8%
10 | Cc1cc(C)c(C#N)c(SCC(=O)c2sc3c(C#N)c(C)cc(C)[n+]3c2[O-])n1 | 31.4 | 45.5% | 35.3 | 31 | -6.91% (active) | -6.21% (active) | 9.64% (active) | 2.71% (active)
